Each structure is given as a SMILES string.

The test concerns the target Glucose transporter (Leishmania mexicana) (UniProt O61059). Briefly: ST_JUDE_LEISH: Cytotoxicity at 2uM final concentration against transgenic Leishmania Mexicana promastigotes LmGT2 that are glucose transport deficient and complemented with the L. Mexicana glucose transporter 2. Activity is measured by DNA content using SYBR green in vitro. The class given is functional.
Broadly, the inhibition is the change of the read-out against control, counted positive when it falls. With `O=C(/C=C/c1ccc(Cl)c(Cl)c1)N1CCC(CN2CCC(c3c[nH]c4ncccc34)CC2)CC1`, the inhibition stood at 2.38%.
The same measure for `CCOc1cc(C(=O)N[C@@H](Cc2ccccc2)[C@H](O)CNCc2cc(OC)cc(OC)c2)cc(N2CCCCS2(=O)=O)c1`: -1.52%; for `CC(C)(C)c1ccc(C(=O)N2CCC3(CC2)C(=O)N(CC(=O)NCC2CCCO2)CN3c2ccccc2)cc1` (centres undefined): 0.02%; for `Cc1cccc2nc(-c3ccc(-c4cccc(NC(=O)CCc5c[nH]cn5)c4)s3)[nH]c12`: 1.67%.
Consider `C[C@H](NC(=O)c1c(CN2CCC(N3CCCCC3)CC2)c(-c2ccccc2)nc2cc(O)ccc12)C1CCCCC1`, for which the inhibition turned out to be 3.03%.
Regarding `CN1CCC(C(=O)Nc2cccc(-c3cccc(-c4nc5cc(F)ccc5[nH]4)c3)c2)CC1`, the inhibition was determined as 6.69%.
As to `CC(C)CCNc1nc(NCCc2ccccc2)c2cc(O)ccc2n1`, the inhibition was -2.18%.
Consider `c1ccc(Oc2ccc(Nc3ccnc4cc(-c5ccc(CNCCN6CCOCC6)o5)ccc34)cc2)cc1`, for which the inhibition was 0.92%.
As for `O=C(Nc1ccc(C(F)(F)F)cc1)c1ccc(S(=O)(=O)NC2CCCN(CC3CCCCC3)C2)cc1` (centres undefined), the figure is 4.45%; as for `CCC(CC)(Cc1ccccc1)NC(=O)[C@H](CC(C)C)Nc1ccc(C#N)c2ccccc12`, 10.7%.
As for `c1ccc(CCNCc2ccc(-c3ccc(CNC4CCN(Cc5ccccc5)CC4)cc3)nc2)cc1`, the figure is 4.15%; as for `CC1(C)N=C(N)N=C(N)N1OCCc1ccc2ccccc2c1`, 3.22%.
As for `O=C(Nc1cccc(-c2cccc(CN3CCCC3)c2)c1)c1ccc(Cl)cc1`, the figure is 3.94%.
As for `Cc1cc2nc(-c3ccc(OCC(=O)NCc4ccc(C(C)(C)C)cc4)cc3)[nH]c2cc1C`, the inhibition was determined as 6.35%.
